# Laboratory results taken from paper PMC11062922 (Nature Chemical Biology, 2023).
# Where two headings read alike, the source gives them in different places.
# Columns and labels:
# AAK1 = test system: AAK1; parameters: species or system human, MV4-11 + K-562 + COLO205 + SK-N-BE2 + OVCAR-8; conditions: read-out: apparent Kd, n = 1
# BMP2K = test system: BMP2K; parameters: species or system human, MV4-11 + K-562 + COLO205 + SK-N-BE2 + OVCAR-8; conditions: read-out: apparent Kd, n = 1
# CSNK2A1;CSNK2A3 = test system: CSNK2A1;CSNK2A3; parameters: species or system human, MV4-11 + K-562 + COLO205 + SK-N-BE2 + OVCAR-8; conditions: read-out: apparent Kd, n = 1
# FLT3 = test system: FLT3; parameters: species or system human, MV4-11 + K-562 + COLO205 + SK-N-BE2 + OVCAR-8; conditions: read-out: apparent Kd, n = 1
# GAK = test system: GAK; parameters: species or system human, MV4-11 + K-562 + COLO205 + SK-N-BE2 + OVCAR-8; conditions: read-out: apparent Kd, n = 1
# MYLK3 = test system: MYLK3; parameters: species or system human, MV4-11 + K-562 + COLO205 + SK-N-BE2 + OVCAR-8; conditions: read-out: apparent Kd; compound concentrations:100 nM and 1000 nM (sheet 'Samples'); n = 1
# NUAK1 = test system: NUAK1; parameters: species or system human, MV4-11 + K-562 + COLO205 + SK-N-BE2 + OVCAR-8; conditions: read-out: apparent Kd; compound concentrations:100 nM and 1000 nM (sheet 'Samples'); n = 1
# PAK4 = test system: PAK4; parameters: species or system human, MV4-11 + K-562 + COLO205 + SK-N-BE2 + OVCAR-8; conditions: read-out: apparent Kd, n = 1
# PRKD2 = test system: PRKD2; parameters: species or system human, MV4-11 + K-562 + COLO205 + SK-N-BE2 + OVCAR-8; conditions: read-out: apparent Kd; compound concentrations:100 nM and 1000 nM (sheet 'Samples'); n = 1
# Q6ZSR9 = Q6ZSR9 (human, UniProt Q6ZSR9); parameters: species or system MV4-11 + K-562 + COLO205 + SK-N-BE2 + OVCAR-8; conditions: read-out: apparent Kd, n = 1
# Q6ZSR9, sequence (Q6ZSR9 whole entry, looked up): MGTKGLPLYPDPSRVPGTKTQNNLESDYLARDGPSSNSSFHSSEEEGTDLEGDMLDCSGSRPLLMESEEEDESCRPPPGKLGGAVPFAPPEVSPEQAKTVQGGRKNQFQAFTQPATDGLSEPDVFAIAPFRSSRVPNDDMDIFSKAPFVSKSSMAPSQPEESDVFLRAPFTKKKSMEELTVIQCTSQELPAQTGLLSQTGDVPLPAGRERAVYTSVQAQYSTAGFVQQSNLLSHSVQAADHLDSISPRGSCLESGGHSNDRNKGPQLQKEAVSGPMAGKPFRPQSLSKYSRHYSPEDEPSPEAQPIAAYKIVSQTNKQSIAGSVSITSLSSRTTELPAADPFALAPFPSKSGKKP
# CLK4 = test system: CLK4; parameters: species or system human, MV4-11 + K-562 + COLO205 + SK-N-BE2 + OVCAR-8; conditions: read-out: apparent Kd, compound concentrations: 100 nM and 1000 nM (sheet 'Samples'), n = 1
# GSK3A = test system: GSK3A; parameters: species or system human, MV4-11 + K-562 + COLO205 + SK-N-BE2 + OVCAR-8; conditions: read-out: apparent Kd, n = 1
# GSK3B = test system: GSK3B; parameters: species or system human, MV4-11 + K-562 + COLO205 + SK-N-BE2 + OVCAR-8; conditions: read-out: apparent Kd, n = 1
# FLT4 = test system: FLT4; parameters: species or system human, MV4-11 + K-562 + COLO205 + SK-N-BE2 + OVCAR-8; conditions: read-out: apparent Kd, compound concentrations: 100 nM and 1000 nM (sheet 'Samples'), n = 1
# RET = test system: RET; parameters: species or system human, MV4-11 + K-562 + COLO205 + SK-N-BE2 + OVCAR-8; conditions: read-out: apparent Kd, compound concentrations: 100 nM and 1000 nM (sheet 'Samples'), n = 1
# CDKL5 = test system: CDKL5; parameters: species or system human, MV4-11 + K-562 + COLO205 + SK-N-BE2 + OVCAR-8; conditions: read-out: apparent Kd, compound concentrations: 100 nM and 1000 nM (sheet 'Samples'), n = 1
# DYRK1A = test system: DYRK1A; parameters: species or system human, MV4-11 + K-562 + COLO205 + SK-N-BE2 + OVCAR-8; conditions: read-out: apparent Kd; compound concentrations: 100 nM and 1000 nM (sheet 'Samples'), CATDS: 2.3831773073254899E-2; n = 1
# [1] = compound concentrations:100 nM and 1000 nM (sheet 'Samples')
compound,measurement,setting,value
Cc1cccc(Nc2nc(N[C@H]3CCNC3)ncc2C(N)=O)c1.Cl [GSK2197149A],potency estimated from few doses,AAK1; [1],64.6 nM
same,potency estimated from few doses,BMP2K; [1],540 nM
same,potency estimated from few doses,CSNK2A1;CSNK2A3; [1],2150 nM
same,potency estimated from few doses,FLT3; [1],1070 nM
same,potency estimated from few doses,GAK; [1],343 nM
same,potency estimated from few doses,MYLK3,2040 nM
same,potency estimated from few doses,NUAK1,1690 nM
same,potency estimated from few doses,PAK4; [1],562 nM
same,potency estimated from few doses,PRKD2,1170 nM
same,potency estimated from few doses,Q6ZSR9; [1],85.6 nM
O=C1N=C(NCc2c(Cl)cccc2Cl)S/C1=C\c1ccc2ncccc2c1 [RO4600445-000],potency estimated from few doses,"AAK1; compound concentrations: 100 nM and 1000 nM (sheet 'Samples'), CATDS: 0.26661690920713499",1130 nM
same,potency estimated from few doses,CLK4; CATDS: 0.27673451036998298,1050 nM
same,potency estimated from few doses,"Q6ZSR9; compound concentrations: 100 nM and 1000 nM (sheet 'Samples'), CATDS: 0.220638600653874",1680 nM
CNCc1ccc(-c2cc(-c3nc(-c4ccc(S(=O)(=O)C(C)C)cc4)cnc3N)on2)cc1 [VE-822],potency estimated from few doses,AAK1; [1],1850 nM
same,potency estimated from few doses,GSK3A; [1],684 nM
same,potency estimated from few doses,GSK3B; [1],810 nM
same,potency estimated from few doses,Q6ZSR9; [1],1240 nM
CN(c1ccc(NC(=O)NCCN2CCOCC2)cc1)c1ccnc(Nc2ccc(CS(C)(=O)=O)cc2)n1.Cl [GW830365A],potency estimated from few doses,"AAK1; compound concentrations: 100 nM and 1000 nM (sheet 'Samples'), CATDS: 5.9294254337115E-2",785 nM
same,potency estimated from few doses,"BMP2K; compound concentrations: 100 nM and 1000 nM (sheet 'Samples'), CATDS: 5.1935568412460401E-2",1150 nM
same,potency estimated from few doses,"FLT3; compound concentrations: 100 nM and 1000 nM (sheet 'Samples'), CATDS: 0.17522141736576",107 nM
same,potency estimated from few doses,FLT4; CATDS: 0.17294643484613401,109 nM
same,potency estimated from few doses,"Q6ZSR9; compound concentrations: 100 nM and 1000 nM (sheet 'Samples'), CATDS: 5.6296915490776901E-2",904 nM
same,potency estimated from few doses,RET; CATDS: 9.0906950139660506E-2,308 nM
Cl.Cl.NC(CNC(=O)c1cc(Br)c(-c2ccnc3[nH]ccc23)s1)c1ccccc1.NC(CNC(=O)c1cc(Br)c(-c2ccnc3[nH]ccc23)s1)c1ccccc1 (stereo not drawn) [GSK1322949A],potency estimated from few doses,"AAK1; compound concentrations: 100 nM and 1000 nM (sheet 'Samples'), CATDS: 3.1655313708127797E-2",1070 nM
same,potency estimated from few doses,"BMP2K; compound concentrations: 100 nM and 1000 nM (sheet 'Samples'), CATDS: 4.4675050363511E-2",552 nM
same,potency estimated from few doses,CDKL5; CATDS: 2.6362691965297801E-2,1670 nM
same,potency estimated from few doses,CLK4; CATDS: 3.1125873030522201E-2,1120 nM
same,potency estimated from few doses,DYRK1A,2230 nM
same,potency estimated from few doses,"Q6ZSR9; compound concentrations: 100 nM and 1000 nM (sheet 'Samples'), CATDS: 3.14131871336574E-2",1090 nM
Cc1ccccc1-n1ncc(C(=O)c2ccccc2)c1N [RO1151248-000],potency estimated from few doses,"AAK1; compound concentrations: 100 nM and 1000 nM (sheet 'Samples'), CATDS: 2.38860019962077E-2",914 nM
same,potency estimated from few doses,CDKL5; CATDS: 1.7260547192186899E-2,2240 nM
same,potency estimated from few doses,"CSNK2A1;CSNK2A3; compound concentrations: 100 nM and 1000 nM (sheet 'Samples'), CATDS: 1.72589051675766E-2",2250 nM
same,potency estimated from few doses,FLT4; CATDS: 1.8880298651143101E-2,1670 nM
same,potency estimated from few doses,"GAK; compound concentrations: 100 nM and 1000 nM (sheet 'Samples'), CATDS: 3.2430470905267197E-2",506 nM
same,potency estimated from few doses,"GSK3A; compound concentrations: 100 nM and 1000 nM (sheet 'Samples'), CATDS: 2.9908240641474598E-2",584 nM
same,potency estimated from few doses,"GSK3B; compound concentrations: 100 nM and 1000 nM (sheet 'Samples'), CATDS: 2.52342080828949E-2",813 nM
same,potency estimated from few doses,"PAK4; compound concentrations: 100 nM and 1000 nM (sheet 'Samples'), CATDS: 2.19543905026186E-2",1110 nM
same,potency estimated from few doses,"Q6ZSR9; compound concentrations: 100 nM and 1000 nM (sheet 'Samples'), CATDS: 2.32948628287949E-2",967 nM
same,potency estimated from few doses,RET; CATDS: 2.2142525707208802E-2,1090 nM
